Measured values as given in PMC4336329 (PLoS ONE, 2015).
Out of some 310,000 compounds screened, about 14,000 (4.5%) showed an effect of 50% or more. The effect is printed as a negative number. Many of the other results were omitted from the sample, so strong results are more common in it than they were.

What follows are compounds tested against human ether-à-go-go-related gene (hERG) potassium channel (human, UniProt Q12809) (assay: primary screen, population patch clamp on CHO cells stably expressing hERG; higher = less effect of the substance).
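Also: peak tail current of the secondary pulse compared with the same well before compound.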

Chain of human ether-à-go-go-related gene (hERG) potassium channel (Q12809 whole entry, looked up): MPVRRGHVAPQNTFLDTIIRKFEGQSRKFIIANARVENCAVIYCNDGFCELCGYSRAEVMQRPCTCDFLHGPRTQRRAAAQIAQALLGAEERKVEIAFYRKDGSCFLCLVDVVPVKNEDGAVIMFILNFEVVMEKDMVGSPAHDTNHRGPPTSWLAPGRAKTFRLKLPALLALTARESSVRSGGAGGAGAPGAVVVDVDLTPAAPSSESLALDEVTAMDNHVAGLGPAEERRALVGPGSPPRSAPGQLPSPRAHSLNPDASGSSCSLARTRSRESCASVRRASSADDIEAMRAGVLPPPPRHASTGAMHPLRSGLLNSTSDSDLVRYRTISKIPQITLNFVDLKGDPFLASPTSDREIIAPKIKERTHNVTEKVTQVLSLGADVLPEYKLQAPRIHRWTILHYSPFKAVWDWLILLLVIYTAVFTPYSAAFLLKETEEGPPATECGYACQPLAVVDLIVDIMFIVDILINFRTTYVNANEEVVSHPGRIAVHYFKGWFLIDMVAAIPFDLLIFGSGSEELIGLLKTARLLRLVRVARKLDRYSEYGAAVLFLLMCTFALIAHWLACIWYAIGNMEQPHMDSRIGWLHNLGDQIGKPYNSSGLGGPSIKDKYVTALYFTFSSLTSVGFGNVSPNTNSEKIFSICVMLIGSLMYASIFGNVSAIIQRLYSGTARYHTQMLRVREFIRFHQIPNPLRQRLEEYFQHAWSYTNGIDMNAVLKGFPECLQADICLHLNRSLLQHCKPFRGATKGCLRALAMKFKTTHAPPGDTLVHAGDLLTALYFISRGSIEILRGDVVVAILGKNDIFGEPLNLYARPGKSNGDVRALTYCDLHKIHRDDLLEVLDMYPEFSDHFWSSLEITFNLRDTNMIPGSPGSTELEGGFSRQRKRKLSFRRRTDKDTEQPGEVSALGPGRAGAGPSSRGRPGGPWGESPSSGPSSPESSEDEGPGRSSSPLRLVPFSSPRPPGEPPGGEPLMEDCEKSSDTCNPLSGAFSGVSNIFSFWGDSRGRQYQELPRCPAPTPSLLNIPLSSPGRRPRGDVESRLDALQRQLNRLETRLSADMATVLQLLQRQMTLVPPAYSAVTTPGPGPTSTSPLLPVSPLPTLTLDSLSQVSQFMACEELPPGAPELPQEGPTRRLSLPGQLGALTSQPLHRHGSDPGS

Compound	hERG current change (%, negative = inhibition) at 10uM [%]
Cc1ccccc1OCC(O)CN.Cl.O (stereo not shown)	-1.72
COc1ccc(C(=O)NC2CC2)cc1OC1CCN(Cc2ccc(F)cc2)CC1	-81.8
O=C(CNC(=O)c1[nH]cnc1C(=O)N[C@@H](Cc1ccccc1)C(=O)OCc1ccccc1)OCc1ccccc1	7.48
C=CCn1c(O)c(N=O)c2cc(C)ccc21	-8.69
CC(=O)Nc1ccc(Nc2nnc(-c3ccc(O)cc3)c3ccccc23)cc1	10.2
Cc1ccc(CCNC(=O)C(C)n2nc(C)c3c(C)n(-c4ccccc4)nc3c2=O)cc1 (stereo not shown)	-36.3
CN1CCC(=O)N([C@H](CO)c2ccccc2)CC1	3.76
CCN(CC)c1ccc(/C=N/NC(=O)c2ccc3nc[nH]c3c2)cc1	-22
COc1ccc(NC(=O)CCN2CCN(S(=O)(=O)c3ccc(F)cc3)CC2)cc1	-6.32
O=C(COC(=O)CNS(=O)(=O)c1ccc(F)c(F)c1F)Nc1ccc(OC(F)F)cc1	-65.2
CCOC(=O)c1[nH]c2ccc(Br)cc2c1NC(=O)CNC	-7.67
O=C(C1CCCN(S(=O)(=O)c2ccccc2)C1)N1CCN(c2ccccc2)CC1 (stereo not shown)	-54.8
COc1ccc(CN2C=C3C(=O)C(C)(OC(=O)C4CCCC4)C(=O)C=C3C=C2c2ccsc2)cc1 (stereo not shown)	-64.4
Cc1ccc(-c2[nH]ncc2CN2CCN(C(=O)c3cccs3)CC2)cc1C	-62.5
COc1ccc(/C=N/OCC(=O)N2CC3(C)CC2CC(C)(C)C3)cc1 (stereo not shown)	-56
COc1cc(S(=O)(=O)NCc2ccccn2)c(OC)cc1Cl	-1.73
Cc1oc(-c2cc(F)ccc2F)nc1CN1CCC(C(=O)N2CCOCC2)CC1	-42.8
CCOC(=O)CN1C(=O)/C(=C/c2c(F)cccc2Cl)Oc2ccccc21	9.08
Cc1onc(-c2c(Cl)cccc2Cl)c1C(=O)NCCCN1CCOCC1	3.09
O=C(Nc1ccc(-c2nc3ccccc3s2)c(O)c1)C1=COCCO1	-73.1
COc1ccc(-c2[nH]ncc2CN2CCN(C(=O)c3cccs3)CC2)c(F)c1	-21.5
Cl.N=c1sccn1CC(=O)Nc1cc(Cl)ccc1Oc1ccccc1	-75.2

Compound	hERG current change (%, negative = inhibition) at 10uM [%]
CCOC(=O)C1=C(CS(=O)(=O)c2ccccc2)NC(=O)NC1c1ccccc1OCC (stereo not shown)	-4.89
CC1CCN(Cc2c(C(=O)N/N=C/c3cc(Br)ccc3O)nnn2-c2nonc2N)CC1	19.9
O=C(O)c1cccc2c1C(=O)N(CC1CCCO1)C2 (stereo not shown)	24.2
CCOC(=O)C(CC)/C(C)=N\NC(=O)c1cccc(C)c1 (stereo not shown)	35.5
CN1C2CCC1CC(OC(=O)c1c[nH]c3ccccc13)C2 (stereo not shown)	-59.1
O=C(Nc1ccccc1C(F)(F)F)N1CCN(C(c2ccccc2)c2ccccc2)CC1	15.5
Cc1cccc(N2C(=O)C(CC(=O)Nc3cccc(F)c3)N(CCc3ccncc3)C2=O)c1 (stereo not shown)	-43.6
CCN1CCCC1CNCc1cccc(OC)c1OCc1ccccc1F.Cl (stereo not shown)	-54.4
Cc1c(NN=C(C#N)C#N)c(=O)n(-c2ccccc2)n1C	13.5
CCCCn1c(=NC(C)=O)c(C#N)cc2c(=O)n3cccc(C)c3nc21	-31
Cc1ccc(S(=O)(=O)N/N=C/c2cn(C)nc2C)cc1	-2.68
C/C(=N\NC(=S)NCc1ccccc1)c1ccc2ccccc2c1	15.9
O=S(=O)(Cc1cccc(C(F)(F)F)c1)c1ncn[nH]1	17.9
COc1cc2c(cc1OC)CN(CC(=O)Nc1ccc(F)cc1)CC2	-7.62
c1ccc2[nH]c(N3CCOCC3)nc2c1	8.82
Cc1ccc(CN2CCN(CCC(C)C)C(CCO)C2)s1 (stereo not shown)	-29.5
COCCCNC(=O)c1ccccc1NS(C)(=O)=O	4.15
Cc1c(NC(=O)C(C)N(c2ccccc2)S(C)(=O)=O)c(=O)n(-c2ccccc2)n1C (stereo not shown)	18.7
COc1ccc(-c2cc(NCc3ccccn3)n3ncnc3n2)cc1	-23.5
O=C1COc2ccc(C(=O)COC(=O)c3ncc(Cl)c(Cl)c3Cl)cc2N1	36.6
Cc1ccc(-n2c(SCC(=O)N3CCCCC3)nc(O)cc2=O)cc1	16.1
